About 2,600 (1.2%) of roughly 220,000 compounds were called active. This excerpt belongs to a sample that is enriched for actives. Values without a mark were called inactive.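 How the source made its calls: active means activation above the mean of all tested compounds plus 3 SD, set per screening run (cut at about 8.8% in these data); inactive means the rest.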
target: Wee1-like protein kinase (Homo sapiens) (UniProt P30291); experiment: compounds stabilizing Wee1-luciferase fusion – cell-based, HeLa, Wee1K328M-luciferase, luminescence, primary screen (AID 1321); conditions: HeLa Luc-Wee1K328M stability, at 5 µM, stronger effect = higher value;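 further: cells exposed to compound for 20 h before luminescence read; 0% = DMSO alone and 100% = MG132 at 30 µM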

Row | SMILES | activation
1 | O=c1[nH]c(=O)n(Cc2ccccc2)c(O)c1/C=N/Nc1c(F)c(F)c(F)c(F)c1F | -0.63%
2 | NC(=O)Nc1cccc(C(F)(F)F)c1 | 0.59%
3 | CCCCC(=O)N/N=C/c1c(O)n(-c2ccccc2)c(=O)[nH]c1=O | -2.55%
4 | CN(C)CC1CCCCC1=O (stereo not given) | -1.81%
5 | O=C(N/N=C/c1c(O)n(Cc2ccccc2)c(=O)[nH]c1=O)c1ccccc1 | 16.4% (active)

— PubChem BioAssay AID1321 (The Scripps Research Institute Molecular Screening Center, 2008)
